Potency data for 40 compounds are collected here from PubChem BioAssay (Tox21).

Inconclusive results are not listed. Entries that show only a call come without a potency. Calls of active or inactive are those of the source. Calls come from the whole dose curve.
Potency is the fitted concentration of half-maximal effect.

Progesterone receptor (Homo sapiens), sequence (P06401 whole entry, looked up): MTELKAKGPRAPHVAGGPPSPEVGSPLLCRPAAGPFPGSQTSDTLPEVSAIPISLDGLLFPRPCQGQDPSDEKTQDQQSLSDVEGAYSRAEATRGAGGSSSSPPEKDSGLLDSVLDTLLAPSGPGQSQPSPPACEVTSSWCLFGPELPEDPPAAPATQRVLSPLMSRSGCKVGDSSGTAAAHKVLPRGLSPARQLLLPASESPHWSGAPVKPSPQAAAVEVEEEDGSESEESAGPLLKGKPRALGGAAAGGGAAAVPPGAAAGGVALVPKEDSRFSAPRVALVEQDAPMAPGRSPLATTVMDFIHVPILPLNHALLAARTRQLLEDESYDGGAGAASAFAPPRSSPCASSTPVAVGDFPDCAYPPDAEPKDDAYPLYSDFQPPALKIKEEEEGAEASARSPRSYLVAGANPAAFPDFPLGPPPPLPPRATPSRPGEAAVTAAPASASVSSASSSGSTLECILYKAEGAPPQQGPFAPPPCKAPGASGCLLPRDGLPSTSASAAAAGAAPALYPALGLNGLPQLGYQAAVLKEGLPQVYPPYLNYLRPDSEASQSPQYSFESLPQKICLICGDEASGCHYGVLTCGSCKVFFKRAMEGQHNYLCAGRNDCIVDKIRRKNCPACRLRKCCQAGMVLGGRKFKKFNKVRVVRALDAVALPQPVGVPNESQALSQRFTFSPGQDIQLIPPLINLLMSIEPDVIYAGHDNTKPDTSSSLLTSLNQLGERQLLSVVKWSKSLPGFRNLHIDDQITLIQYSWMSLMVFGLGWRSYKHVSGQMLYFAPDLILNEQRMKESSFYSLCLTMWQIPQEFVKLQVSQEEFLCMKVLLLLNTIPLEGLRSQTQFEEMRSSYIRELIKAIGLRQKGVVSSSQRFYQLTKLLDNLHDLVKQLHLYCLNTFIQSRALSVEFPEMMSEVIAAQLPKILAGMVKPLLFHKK

The target of the experiment is Progesterone receptor (Homo sapiens) (UniProt P06401). In words: qHTS assay to identify small molecule agonists of the progesterone receptor (PR) signaling pathway (AID 1346784). Note: nearly all actives have a fitted effect of over 30% in size. The note with it: PR-UAS-bla HEK293T, beta-lactamase FRET ratio, 16 h; series mostly up to 92.4 µM. An excerpt:
U.S. Tox21 Program National Center for Advancing Translational Sciences [NCATS] NIH Chemical Genomics Center [NCGC] U.S. Environmental Protection Agency [EPA] National Institutes of Environmental Health Sciences [NIEHS] National Toxicology Program [NTP] U.S. Food and Drug Administration [FDA] […] Endocrine disrupting chemicals (EDCs) and their interactions with steroid hormone receptors like PR causes disruption of normal endocrine function. To identify the compounds that activate PR signaling, a PR-UAS-bla GripTite cell line i.e. PR-UAS-bla HEK 293T (Invitrogen, Carlsbad, CA, USA) containing a beta-lactamase reporter gene under the control of an Upstream Activator Sequence (UAS) was used to screen Tox21 10K compound library.
Tox21 Assay Protocol Summary: PR-UAS-bla HEK 293T cells were dispensed at 3,000 cells/5 uL of assay medium containing 2% charcoal stripped FBS per well into black wall/clear-bottom 1536-well plates using a Multidrop Combi (ThermoFisher Scientific, Waltham, MA) dispenser. After the assay plates were incubated at a 37C and 5% CO2 for 6hr, 23 nL of compounds dissolved in DMSO, positive controls or DMSO only was transferred to the assay plate by a Pintool station (Kalypsys, San Diego, CA). The plates were incubated at 37C and 5% CO2 for 16hr. Then 1 uL of LiveBLAzer B/G FRET substrate was added using a BioRAPTR FRD (Flying Reagent Dispenser, Aurora Discovery, San Diego, CA). After the plates were incubated at room temperature for 2 hours, fluorescence intensity was measured by an Envision plate reader (PerkinElmer, Shelton, CT).
A general note: qHTS replaces the single test concentration by a dilution series.
`C=CCN(CC=C)C(=O)C(Cl)Cl`: the Potency entry is “inactive”.

Consider `CCOc1cc(C=O)ccc1O`, for which the Potency result is “inactive”.

For the compound `O=P(O)(O)CCCl`, the Potency result was “inactive”.

On to `Cc1cc(Cl)ccc1OCCCC(=O)O`, for which the Potency entry was “inactive”.

Consider `O=C(O)CC[N+](=O)[O-]`, for which the Potency result was “inactive”.

Take `Clc1nc(Cl)nc(Cl)n1`: the Potency result is “inactive”.

Consider `COc1ccc(C=O)cc1`, for which the Potency result was “inactive”.

For `O=[N+]([O-])c1c(Cl)c(Cl)c(Cl)c(Cl)c1Cl`, the Potency result is “inactive”.

For `CCCCOCCOP(=O)(OCCOCCCC)OCCOCCCC`, the Potency result is “inactive”.

For `O=P(Oc1ccccc1)(Oc1ccccc1)Oc1ccccc1`, the Potency entry was “inactive”.

In the case of `CCC(C)c1cc([N+](=O)[O-])cc([N+](=O)[O-])c1O` (stereo not given), the Potency entry was “inactive”.

As for `CN(C)c1ccc(C(=O)c2ccc(N(C)C)cc2)cc1`, the Potency result is “inactive”.

On to `CCN(CC)N=O`, for which the Potency result is “inactive”.

For `Cc1cccc(N)c1N`, the Potency result was “inactive”.

As for `Nc1ccncc1`, the Potency result was “inactive”.

As to `Cc1ccccc1[N+](=O)[O-]`, the Potency entry is “inactive”.

Take `C#C[C@]1(O)CC[C@H]2[C@@H]3CCC4=CC(=O)CC[C@]4(C)[C@H]3CC[C@@]21C`: the Potency is 24.3 nM (active).

Consider `C=C(C)[C@H]1Cc2c(ccc3c2O[C@@H]2COc4cc(OC)c(OC)cc4[C@@H]2C3=O)O1`, for which the Potency entry was “inactive”.

Take `COP(=O)(OC)OC`: the Potency result was “inactive”.

Regarding `CN(C)C(=O)Nc1ccc(Cl)cc1`, the Potency entry was “inactive”.

Consider `C=CCc1ccc(OC)cc1`, for which the Potency result is “inactive”.

On to `Nc1ccc(Cl)cc1N`, for which the Potency result was “inactive”.

`CCc1cccc(CC)c1N(COC)C(=O)CCl`: the Potency entry is “inactive”.

In the case of `CCC(C)c1ccc(O)cc1` (stereo not given), the Potency entry was “inactive”.

For `CCN(CC)C(=O)SCc1ccc(Cl)cc1`, the Potency result is “inactive”.

Take `O=[N+]([O-])c1ccc(O)c([N+](=O)[O-])c1`: the Potency entry is “inactive”.

For `O=Cc1ccco1`, the Potency result is “inactive”.

As for `COP(=S)(OC)Oc1ccc([N+](=O)[O-])cc1`, the Potency result is “inactive”.

On to `C#CCOS(=O)OC1CCCCC1Oc1ccc(C(C)(C)C)cc1` (stereo not given), for which the Potency result was “inactive”.

On to `CCCCCc1cc(O)cc(O)c1`, for which the Potency result was “inactive”.

Regarding `NNC(=S)NN`, the Potency entry was “inactive”.

`Nc1ccc(-c2ccc(N)c(N)c2)cc1N`: the Potency result was “inactive”.

On to `c1ccc(NNc2ccccc2)cc1`, for which the Potency entry was “inactive”.

With `C=CCc1ccc2c(c1)OCO2`, the Potency entry was “inactive”.

For the compound `CCCCCCCCCCCOC(=O)c1ccccc1C(=O)OCCCCCCCCCCC`, the Potency result is “inactive”.

As to `N#CC(Br)Br`, the Potency result was “inactive”.

On to `CCCCC(CC)COC(=O)c1ccc(C(=O)OCC(CC)CCCC)c(C(=O)OCC(CC)CCCC)c1` (stereo not given), for which the Potency entry was “inactive”.

For the compound `Nc1c(Cl)cc([N+](=O)[O-])cc1Cl`, the Potency result was “inactive”.

In the case of `Nc1ccc(-c2ccccc2)cc1`, the Potency result was “inactive”.

`O=S(=O)(Oc1ccc(Cl)cc1)c1ccc(Cl)cc1`: the Potency result is “inactive”.
